test system: HCI01 (cells of a triple-negative basal-like breast cancer xenograft); experiment: cell viability of combination (% of vehicle); higher = less cytotoxic; details: 1 µM; 72 h; partner dose: 10 nM
Experimental: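 PDX cells were treated for 72 h with each drug at 1 µM plus carfilzomib (10 nM; 100 nM for WHIM2). Luciferase viability is expressed as percent of vehicle.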

Structure (SMILES) | cell viability of combination
COC(=O)C1=C(C)NC(C)=C(C(=O)OC2CCCN(Cc3ccccc3)C2)C1c1cccc([N+](=O)[O-])c1.Cl (stereo not given) [Benidipine HCl] + CC(C)C[C@H](NC(=O)[C@H](CCc1ccccc1)NC(=O)CN1CCOCC1)C(=O)N[C@@H](Cc1ccccc1)C(=O)N[C@@H](CC(C)C)C(=O)[C@@]1(C)CO1 [Carfilzomib] | 106
Nc1c(CC(=O)[O-])cccc1C(=O)c1ccccc1.O.[Na+] [Amfenac Sodium Monohydrate] + CC(C)C[C@H](NC(=O)[C@H](CCc1ccccc1)NC(=O)CN1CCOCC1)C(=O)N[C@@H](Cc1ccccc1)C(=O)N[C@@H](CC(C)C)C(=O)[C@@]1(C)CO1 [Carfilzomib] | 76.5
C1=C\COCc2cc(ccc2OCCN2CCCC2)Nc2nccc(n2)-c2cccc(c2)COC/1 [Pacritinib] + CC(C)C[C@H](NC(=O)[C@H](CCc1ccccc1)NC(=O)CN1CCOCC1)C(=O)N[C@@H](Cc1ccccc1)C(=O)N[C@@H](CC(C)C)C(=O)[C@@]1(C)CO1 [Carfilzomib] | 58.2
Nc1ncn(C2OC(CO)C(O)C2O)c(=O)n1 (stereo not given) [5-Azacytidine] + CC(C)C[C@H](NC(=O)[C@H](CCc1ccccc1)NC(=O)CN1CCOCC1)C(=O)N[C@@H](Cc1ccccc1)C(=O)N[C@@H](CC(C)C)C(=O)[C@@]1(C)CO1 [Carfilzomib] | 75.9
Cl.Nc1ccn(C2OC(CO)C(O)C2O)c(=O)n1 (stereo not given) [Cytarabine hydrochloride] + CC(C)C[C@H](NC(=O)[C@H](CCc1ccccc1)NC(=O)CN1CCOCC1)C(=O)N[C@@H](Cc1ccccc1)C(=O)N[C@@H](CC(C)C)C(=O)[C@@]1(C)CO1 [Carfilzomib] | 65.5
O=C(O)CO.[NH2-].[NH2-].[Pt+2] [Nedaplatin] + CC(C)C[C@H](NC(=O)[C@H](CCc1ccccc1)NC(=O)CN1CCOCC1)C(=O)N[C@@H](Cc1ccccc1)C(=O)N[C@@H](CC(C)C)C(=O)[C@@]1(C)CO1 [Carfilzomib] | 71.6
Clc1ccc(COC(Cn2ccnc2)c2ccc(Cl)cc2Cl)c(Cl)c1.O=[N+]([O-])O (stereo not given) [Miconazole Nitrate] + CC(C)C[C@H](NC(=O)[C@H](CCc1ccccc1)NC(=O)CN1CCOCC1)C(=O)N[C@@H](Cc1ccccc1)C(=O)N[C@@H](CC(C)C)C(=O)[C@@]1(C)CO1 [Carfilzomib] | 87.1
O=C1C=CC=CC1=C1NC(=C2C=CC=CC2=O)N(c2ccc(C(=O)O)cc2)N1 [Deferasirox] + CC(C)C[C@H](NC(=O)[C@H](CCc1ccccc1)NC(=O)CN1CCOCC1)C(=O)N[C@@H](Cc1ccccc1)C(=O)N[C@@H](CC(C)C)C(=O)[C@@]1(C)CO1 [Carfilzomib] | 67.8
Cc1nc(Nc2ncc(C(=O)Nc3c(C)cccc3Cl)s2)cc(N2CCN(CCO)CC2)n1 + CC(C)C[C@H](NC(=O)[C@H](CCc1ccccc1)NC(=O)CN1CCOCC1)C(=O)N[C@@H](Cc1ccccc1)C(=O)N[C@@H](CC(C)C)C(=O)[C@@]1(C)CO1 [Carfilzomib] | 61.3
O=C(c1ccc(F)c(F)c1Nc1ccc(I)cc1F)N1CC(O)(C2CCCCN2)C1 (stereo not given) [Cobimetinib] + CC(C)C[C@H](NC(=O)[C@H](CCc1ccccc1)NC(=O)CN1CCOCC1)C(=O)N[C@@H](Cc1ccccc1)C(=O)N[C@@H](CC(C)C)C(=O)[C@@]1(C)CO1 [Carfilzomib] | 65.6
O=C(NN=Cc1ccc([N+](=O)[O-])o1)c1ccc(O)cc1 [Nifuroxazide] + CC(C)C[C@H](NC(=O)[C@H](CCc1ccccc1)NC(=O)CN1CCOCC1)C(=O)N[C@@H](Cc1ccccc1)C(=O)N[C@@H](CC(C)C)C(=O)[C@@]1(C)CO1 [Carfilzomib] | 72.2
COc1ccc(C[C@H](N)C(=O)N[C@@H]2[C@H](O)[C@H](n3cnc4c(N(C)C)ncnc43)O[C@@H]2CO)cc1.Cl.Cl [Puromycin dihydrochloride] + CC(C)C[C@H](NC(=O)[C@H](CCc1ccccc1)NC(=O)CN1CCOCC1)C(=O)N[C@@H](Cc1ccccc1)C(=O)N[C@@H](CC(C)C)C(=O)[C@@]1(C)CO1 [Carfilzomib] | 76.4
COc1cc(Nc2c(C#N)cnc3cc(OCCCN4CCN(C)CC4)c(OC)cc23)c(Cl)cc1Cl [Bosutinib (SKI-606)] + CC(C)C[C@H](NC(=O)[C@H](CCc1ccccc1)NC(=O)CN1CCOCC1)C(=O)N[C@@H](Cc1ccccc1)C(=O)N[C@@H](CC(C)C)C(=O)[C@@]1(C)CO1 [Carfilzomib] | 70.1
COc1ncc(-c2ccc3nccc(-c4ccnnc4)c3c2)cc1NS(=O)(=O)c1ccc(F)cc1F + CC(C)C[C@H](NC(=O)[C@H](CCc1ccccc1)NC(=O)CN1CCOCC1)C(=O)N[C@@H](Cc1ccccc1)C(=O)N[C@@H](CC(C)C)C(=O)[C@@]1(C)CO1 [Carfilzomib] | 37.6
CS(=O)(=O)CCNCc1ccc(-c2ccc3ncnc(Nc4ccc(OCc5cccc(F)c5)c(Cl)c4)c3c2)o1.Cc1ccc(S(=O)(=O)O)cc1.Cc1ccc(S(=O)(=O)O)cc1 [Lapatinib Ditosylate] + CC(C)C[C@H](NC(=O)[C@H](CCc1ccccc1)NC(=O)CN1CCOCC1)C(=O)N[C@@H](Cc1ccccc1)C(=O)N[C@@H](CC(C)C)C(=O)[C@@]1(C)CO1 [Carfilzomib] | 69.5
CCCSc1nc(NC2CC2c2ccc(F)c(F)c2)c2nnn(C3CC(OCCO)C(O)C3O)c2n1 (stereo not given) [Ticagrelor] + CC(C)C[C@H](NC(=O)[C@H](CCc1ccccc1)NC(=O)CN1CCOCC1)C(=O)N[C@@H](Cc1ccccc1)C(=O)N[C@@H](CC(C)C)C(=O)[C@@]1(C)CO1 [Carfilzomib] | 95.1
CCCCc1oc2ccccc2c1C(=O)c1cc(I)c(OCCN(CC)CC)c(I)c1.Cl [Amiodarone HCl] + CC(C)C[C@H](NC(=O)[C@H](CCc1ccccc1)NC(=O)CN1CCOCC1)C(=O)N[C@@H](Cc1ccccc1)C(=O)N[C@@H](CC(C)C)C(=O)[C@@]1(C)CO1 [Carfilzomib] | 90.8
COC(=O)NC(C(=O)N1CCCC1c1ncc(-c2ccc(-c3ccc(-c4cnc(C5CCCN5C(=O)C(NC(=O)OC)C(C)C)[nH]4)cc3)cc2)[nH]1)C(C)C (stereo not given) + CC(C)C[C@H](NC(=O)[C@H](CCc1ccccc1)NC(=O)CN1CCOCC1)C(=O)N[C@@H](Cc1ccccc1)C(=O)N[C@@H](CC(C)C)C(=O)[C@@]1(C)CO1 [Carfilzomib] | 70.8
Cc1cc(-n2c(=O)[nH]c(=O)n(C)c2=O)ccc1Oc1ccc(SC(F)(F)F)cc1 [Toltrazuril] + CC(C)C[C@H](NC(=O)[C@H](CCc1ccccc1)NC(=O)CN1CCOCC1)C(=O)N[C@@H](Cc1ccccc1)C(=O)N[C@@H](CC(C)C)C(=O)[C@@]1(C)CO1 [Carfilzomib] | 76.4
COCCOC(=O)C1=C(C)NC(C)=C(C(=O)OCC=Cc2ccccc2)C1c1cccc([N+](=O)[O-])c1 (stereo not given) [Cilnidipine] + CC(C)C[C@H](NC(=O)[C@H](CCc1ccccc1)NC(=O)CN1CCOCC1)C(=O)N[C@@H](Cc1ccccc1)C(=O)N[C@@H](CC(C)C)C(=O)[C@@]1(C)CO1 [Carfilzomib] | 104
CC(Oc1cc(-c2cnn(C3CCNCC3)c2)cnc1N)c1c(Cl)ccc(F)c1Cl [(R)-Crizotinib] + CC(C)C[C@H](NC(=O)[C@H](CCc1ccccc1)NC(=O)CN1CCOCC1)C(=O)N[C@@H](Cc1ccccc1)C(=O)N[C@@H](CC(C)C)C(=O)[C@@]1(C)CO1 [Carfilzomib] | 146
CO[C@@]12[C@H](COC(N)=O)C3=C(C(=O)C(C)=C(N)C3=O)N1C[C@@H]1N[C@@H]12 [Mitomycin C] + CC(C)C[C@H](NC(=O)[C@H](CCc1ccccc1)NC(=O)CN1CCOCC1)C(=O)N[C@@H](Cc1ccccc1)C(=O)N[C@@H](CC(C)C)C(=O)[C@@]1(C)CO1 [Carfilzomib] | 51.1
CN(C(=O)CN(CCO)CC(=O)N(C)C(C)(C)Cc1ccccc1)C(C)(C)Cc1ccccc1 [Oxethazaine] + CC(C)C[C@H](NC(=O)[C@H](CCc1ccccc1)NC(=O)CN1CCOCC1)C(=O)N[C@@H](Cc1ccccc1)C(=O)N[C@@H](CC(C)C)C(=O)[C@@]1(C)CO1 [Carfilzomib] | 70.7
CC(C)(C)Cn1c(N)nc2ccc(-c3[nH]c(C(C)(C)C)nc3-c3ccc(F)cc3)nc21.CS(=O)(=O)O.CS(=O)(=O)O + CC(C)C[C@H](NC(=O)[C@H](CCc1ccccc1)NC(=O)CN1CCOCC1)C(=O)N[C@@H](Cc1ccccc1)C(=O)N[C@@H](CC(C)C)C(=O)[C@@]1(C)CO1 [Carfilzomib] | 61.9
CCOc1cc2ncc(C#N)c(Nc3ccc(F)c(Cl)c3)c2cc1NC(=O)C=CCN(C)C [Pelitinib (EKB-569)] + CC(C)C[C@H](NC(=O)[C@H](CCc1ccccc1)NC(=O)CN1CCOCC1)C(=O)N[C@@H](Cc1ccccc1)C(=O)N[C@@H](CC(C)C)C(=O)[C@@]1(C)CO1 [Carfilzomib] | 140
